Source: PubChem BioAssay AID1159580 (chemical genetic matrix, 2015)
In all, about 5,500 compounds went through this assay and about 2,000 (36%) were called active. Another 18% or so got no clear call; they are omitted. Cut-off read from the data, not from the text of the source: active = normalized growth mostly below about 0.91 (no sharp cut-off); inconclusive = no clear call, values can overlap the other calls; inactive = mostly above about 0.92. The list shows a part of the results.

Assay: chemical genetic growth profiling, strain panel (AID 1159580);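 note: tested at 20 µM; growth read once vehicle control cultures reached saturation at 30 °C; 1 = growth at the plate median or of vehicle wells; lower values mean less growth of the strain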
Settings: S. cerevisiae deletion strains, growth OD

Measured: normalized growth

NCCS(=O)(=O)O
inactive: locus YAL021C, strain ccr4, hits give low values 0.965 | locus YAL026C, strain drs2, hits give low values 0.978 | locus YAL030W, strain snc1, hits give low values 0.981 | locus YAL040C, strain CLN3, hits give low values 1 | locus YBL061C, strain skt5, hits give low values 0.984 | locus YBR009C, strain hhf1, hits give low values 0.981 | locus YBR023C, strain chs3, hits give low values 0.982 | locus YBR171W, strain sec66, hits give low values 0.97 | locus YBR231C, strain swc5, hits give low values 0.983 | locus YBR279W, strain paf1, hits give low values 0.985 | locus YCL011C, strain gbp2, hits give low values 0.965 | locus YCL016C, strain dcc1, hits give low values 0.984 | locus YCL061C, strain MRC1 (second series), hits give low values 1 | locus YCL061C, strain MRC1, hits give low values 0.98 | locus YCL069W, strain vba3, hits give low values 0.976 | locus YCR088W, strain abp1, hits give low values 0.978 | locus YDL005C, strain med2, hits give low values 0.984 | locus YDL040C, strain nat1, hits give low values 0.986 | locus YDR001C, strain nth1, hits give low values 0.983 | locus YDR069C, strain doa4, hits give low values 0.98 | locus YDR137W, strain rgp1, hits give low values 0.971 | locus YDR150W, strain NUM1, hits give low values 1.01 | locus YDR159W, strain sac3, hits give low values 0.952 | locus YDR195W, strain ref2 0.924 | locus YDR297W, strain sur2, hits give low values 0.979 | locus YDR334W, strain swr1, hits give low values 0.948 | locus YDR335W, strain msn5, hits give low values 0.969 | locus YDR363W, strain ESC2, hits give low values 1 | locus YDR392W, strain spt3, hits give low values 0.977 | locus YEL003W, strain gim4, hits give low values 0.975 | locus YEL037C, strain rad23, hits give low values 0.975 | locus YEL061C, strain CIN8 (second series), hits give low values 0.97 | locus YER002W, strain NOP16, hits give low values 0.984 | locus YER015W, strain faa2, hits give low values 0.971 | locus YER016W, strain bim1, hits give low values 0.975 | locus YER111C, strain swi4, hits give low values 0.967 | locus YER155C, strain BEM2 (second series), hits give low values 0.978 | locus YFR010W, strain ubp6, hits give low values 0.959 | locus YGL167C, strain pmr1, hits give low values 0.977 | locus YGL173C, strain kem1, hits give low values 0.971 | locus YGL227W, strain vid30, hits give low values 0.984 | locus YGL240W, strain doc1, hits give low values 0.961 | locus YGL253W, strain hxk2, hits give low values 0.986 | locus YHR013C, strain ard1, hits give low values 0.968 | locus YHR027C, strain rpn1, hits give low values 0.967 | locus YHR030C, strain SLT2, hits give low values 0.943 | locus YHR079C, strain IRE1, hits give low values 0.966 | locus YHR142W, strain chs7, hits give low values 0.964 | locus YJL092W, strain hpr5, hits give low values 0.963 | locus YJL095W, strain BCK1 (second series), hits give low values 0.972 | locus YJL095W, strain BCK1, hits give low values 0.998 | locus YJL115W, strain asf1, hits give low values 0.958 | locus YJL129C, strain trk1, hits give low values 0.961 | locus YJL154C, strain vps35, hits give low values 0.974 | locus YJL164C, strain tpk1, hits give low values 0.986 | locus YJL166W, strain qcr8, hits give low values 0.986 | locus YJL187C, strain SWE1, hits give low values 0.982 | locus YJR066W, strain TOR1, hits give low values 0.92 | locus YJR075W, strain HOC1, hits give low values 0.999 | locus YKL160W, strain elf1, hits give low values 0.983 | locus YKR026C, strain gcn3, hits give low values 0.967 | locus YKR091W, strain srl3, hits give low values 0.979 | locus YLL001W, strain dnm1, hits give low values 0.97 | locus YLL026W, hits give low values 0.982 | locus YLL041C, strain sdh2, hits give low values 0.971 | locus YLR027C, strain aat2, hits give low values 0.981 | locus YLR113W, strain HOG1, hits give low values 1.02 | locus YLR221C, strain rsa3, hits give low values 0.982 | locus YLR258W, strain gsy2, hits give low values 0.987 | locus YLR262C, strain YPT6 (second series), hits give low values 0.99 | locus YLR320W, strain mms22, hits give low values 0.972 | locus YLR342W, strain FKS1, hits give low values 0.985 | locus YLR357W, strain rsc2, hits give low values 0.972 | locus YLR370C, strain arc18, hits give low values 0.981 | locus YLR384C, strain iki3, hits give low values 0.977 | locus YML120C, strain ndi1, hits give low values 0.963 | locus YMR058W, strain fet3, hits give low values 0.97 | locus YMR125W, strain sto1, hits give low values 0.954 | locus YMR129W, hits give low values 0.978 | locus YMR205C, strain PFK2, hits give low values 1 | locus YMR231W, strain pep5, hits give low values 0.985 | locus YMR307W, strain GAS1, hits give low values 1 | locus YNL071W, strain lat1, hits give low values 0.981 | locus YNL128W, strain TEP1, hits give low values 1 | locus YNL153C, strain GIM3, hits give low values 1.04 | locus YNL175C, strain NOP13, hits give low values 1.01 | locus YNL183C, strain NPR1, hits give low values 0.939 | locus YNL197C, strain WHI3, hits give low values 0.993 | locus YNL209W, strain ssb2, hits give low values 0.973 | locus YNL224C, strain SQS1, hits give low values 1 | locus YNL248C, strain rpa49, hits give low values 0.944 | locus YNL322C, strain KRE1 (second series), hits give low values 0.971 | locus YNR049C, strain mso1, hits give low values 0.975 | locus YOR001W, strain rrp6, hits give low values 0.957 | locus YOR070C, strain gyp1, hits give low values 0.992 | locus YOR080W, strain dia2, hits give low values 0.978 | locus YOR083W, strain WHI5 (second series), hits give low values 1.03 | locus YOR083W, strain WHI5, hits give low values 0.976 | locus YOR106W, strain vam3, hits give low values 0.97 | locus YOR231W, strain MKK1, hits give low values 0.954 | locus YOR265W, strain rbl2, hits give low values 0.976 | locus YOR270C, strain vph1, hits give low values 0.949 | locus YOR290C, strain snf2, hits give low values 0.999 | locus YPL051W, strain arl3, hits give low values 0.99 | locus YPL055C, strain LGE1, hits give low values 1 | locus YPL078C, strain atp4, hits give low values 0.966 | locus YPL106C, strain sse1, hits give low values 0.947 | locus YPL240C, strain hsp82, hits give low values 0.994 | locus YPL241C, strain CIN2, hits give low values 1 | locus YPL256C, strain CLN2, hits give low values 0.957
